{
  "source": "PubChem BioAssay (NCI)",
  "note": "Compounds without any hit were thinned out: in the full panel of roughly 83,000, 20% have a hit.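 In brief: 96-well plates, 48 h treatment, single concentration, percent growth endpoint.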 Activity calls are given as the source filed them. The calls were made as follows: active = growth percent below 10; inactive = the rest.",
  "data": [
    {"system": "MDA-MB-468 breast", "experiment": "NCI-60 one-dose screen, 48 h (100 = growth as untreated, 0 = no growth, -100 = all killed)", "details": "10 µM unless noted", "values": [
      {"compound": "COC1(OC)C2(Cl)C(Cl)=C(Cl)C1(Cl)C1COCC12", "note": "(configuration not stated)", "growth": "87% (inactive)"},
      {"compound": "CCOC(=O)c1cc2c(=O)oc3ccccc3c2oc1=O", "growth": "88.2% (inactive)"},
      {"compound": "CC1(c2ccccc2)NC(=O)NC1=O", "note": "(configuration not stated)", "growth": "105% (inactive)"},
      {"compound": "CCc1ccc(C2=C/C(=C/c3ccc(Cl)cc3)C(=O)N2CCc2ccc(S(N)(=O)=O)cc2)cc1", "growth": "13.5% (inactive)"},
      {"compound": "C[C@H]1[C@H]2[C@H]3CC[C@@H]4[C@@]5(C)CC[C@H](O)C(C)(C)[C@@H]5CC[C@@]4(C)[C@]3(C)CC[C@]23CO[C@]1(C)[C@@H](C(=O)/C=C\\c1ccco1)C3", "growth": "19.3% (inactive)"},
      {"compound": "O=C1CC(=NCC(=O)n2c(-c3ccccc3)nc3ccccc32)NN1", "growth": "94% (inactive)"},
      {"compound": "O=S(=O)(NCCNc1nccc(-n2cnc3ccccc32)n1)c1ccc(Br)cc1", "growth": "84% (inactive)"},
      {"compound": "CCc1cc2c(cc1N1CCC(N3CCOCC3)CC1)C(C)(C)c1[nH]c3cc(C#N)ccc3c1C2=O", "growth": "-38.2% (active)"},
      {"compound": "CNC(=O)c1cc(Cn2nc(C)c(NC(=O)Nc3ccc(Cl)c(C(F)(F)F)c3)c2C)ccn1", "growth": "97.5% (inactive)"},
      {"compound": "CC(C)C[C@H](NC(=O)Cn1cccc(CNC(=O)c2ccccc2)c1=O)B(O)O", "growth": "-19.5% (active)"},
      {"compound": "NC(=O)c1c(NC(=S)Nc2ccc(OC(F)(F)F)cc2)sc2c1CCC1(C2)OCCO1", "growth": "94.7% (inactive)"},
      {"compound": "C=C(C)[C@@H]1CC[C@]2(COCCC#N)CC[C@]3(C)[C@H](CC[C@@H]4[C@@]5(C)Cc6c([nH]c7ccccc67)C(C)(C)[C@@H]5CC[C@]43C)[C@@H]12", "growth": "115% (inactive)"}
    ]}
  ]
}
